Results on twelve compounds are retold here after PubChem BioAssay (NCATS).

Structures are written as SMILES. Inconclusive results are not listed. Where a call stands in place of a potency, no number is given. The source made the active and inactive calls. Calls follow the shape of the dose curve; as a rule, active = well fitted inhibition curve with a large enough effect; inconclusive = small, poorly fitted or top-dose-only effect; inactive = flat fitted curve, though single readings scatter. Where a SMILES comes first, the peptide text is derived from it. [ ]: non-standard residue; d: D form.
Potency is read from the fitted curve at half-maximal effect.

A short description of this assay: P-glycoprotein substrates identified in KB-8-5-11 adenocarcinoma cell line, qHTS therapeutic library screen (AID 1346987). Also: nearly all actives have a fitted effect of over 65% in size. The conditions noted are these: KB-8-5-11 (P-gp overexpressing) viability, CellTiter-Glo, 72 h; series mostly up to 44.5 µM. A digest of the protocol:
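Human cervical adenocarcinoma KB-8-5-11 cells, selected in colchicine to over-express P-gp and assayed without it, were exposed for 72 h to titrated compounds. An ATP-based luminescent viability signal gave AC50.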
In general terms: Quantitative high-throughput screening tests each substance at several concentrations.
On to `CC(C)C1=CCC(C)(O)C(OC2OC(CO)C(O)C(O)C2O)C1` (configuration not stated), for which the Potency result was “inactive”. For `N[C@H](C(=O)O)[C@@H]1CC(Cl)=NO1` the value was 4.11 µM (active). With `CC12CCC3c4ccc(O)cc4CCC3C1CCC2OC1OC(C(=O)O)C(O)C(O)C1O` (configuration not stated), the Potency entry was “inactive”.

For the compound `Cc1ccc(C(=O)Nc2ccc(Oc3cc4cnn(C)c4cc3-c3cn[nH]c3)c(F)c2)c(=O)n1-c1ccc(F)cc1`, the Potency is 4.61 µM (active). For the compound `CC(=O)OCC(=O)[C@@]12OC3(CCCC3)O[C@@H]1C[C@H]1[C@@H]3CCC4=CC(=O)C=C[C@]4(C)[C@@]3(F)[C@@H](O)C[C@@]12C`, the Potency result was “inactive”. For `CC(=O)OCC1=C[C@H](O)[C@@H]2C(C(=O)O)=CO[C@@H](O[C@@H]3O[C@H](CO)[C@@H](O)[C@H](O)[C@H]3O)[C@H]12`, the Potency result was “inactive”.

As to `CC(=O)O[C@@]1(C)C[C@@H](O)[C@]2(O)C=CO[C@@H](O[C@@H]3O[C@H](CO)[C@@H](O)[C@H](O)[C@H]3O)[C@@H]21`, the Potency entry is “inactive”. In the case of `C=C1C[C@]23C[C@H]1CC[C@H]2[C@]1(C)CCC[C@@]2(CO)C(=O)O[C@H]([C@H]21)[C@@H]3O`, the Potency entry was “inactive”.

For the compound `CC(=O)N[C@H](Cc1ccc(O)cc1)C(=O)N[C@H](CCCN=C(N)N)C(=O)N[C@H](Cc1ccccc1)C(N)=O` (Ac-[dY]-[dR]-[dF]-NH2), the Potency result is “inactive”. For `CC(=O)OC1C=C(C(=O)O)C2(CO)CCC(C)C(C)(CCc3ccoc3)C2C1` (configuration not stated) the value was “inactive”; for `Nc1nc(CC(=O)Nc2ccc(CCNCC(O)c3ccccc3)cc2)cs1` (configuration not stated), “inactive”. For `CC1=C(/C=C/C(C)=C/C=C/C(C)=C/C=C/C=C(C)/C=C/C=C(C)/C=C/C2=C(C)CCCC2(C)C)C(C)(C)CCC1`, the Potency entry was “inactive”.
